“And” between values parts separate entries of the source, which are not always exact repeats. Equal values may be shown once. Results filed as inconclusive are left out. The source made the active and inactive calls. Unless noted, calls come from the whole dose curve; as a rule, active = well fitted curve in the direction sought with a large enough effect in the repeat runs; inconclusive = weak or mixed curves; inactive = no such curve, though single readings can be large; an effect the other way counts as inactive or inconclusive.
Experiments:
[1] = qHTS assay to identify small molecule agonists of the peroxisome proliferator-activated receptor delta (PPARd) signaling pathway - cell viability counter screen (AID 743211); note: % is set by controls: 0 for no effect and ±100 for the full control effect; nearly all actives have a fitted effect of over 55% in size
Outline: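 In the same wells used for beta-lactamase reporter measurement, cytotoxicity is scored by CellTiter-Glo. HEK293H PPARd-bla cells receive compound for 17 h at 37C following a 5 h settling period.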

[2] = qHTS assay to identify small molecule antagonists of the peroxisome proliferator-activated receptor delta (PPARd) signaling pathway - cell viability counter screen (AID 743213); note: nearly all actives have a fitted effect of over 50% in size; note: potency is the fitted concentration of half-maximal effect
Outline: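 HEK293H PPARd UAS-bla cells, 5 h pre-incubation, compound + L165041 300 nM final, 17 h 37 C; B/G FRET substrate 2 h RT; then CellTiter-Glo 30 min RT, luminescence.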

[3] = qHTS assay to identify small molecule antagonists of the farnesoid-X-receptor (FXR) signaling pathway - cell viability counter screen (AID 743221; active = well fitted cell-killing curve with a large enough effect in the repeat runs, not every such curve was filed as active; note: nearly all actives have a fitted effect of over 50% in size; note: potency is the fitted concentration of half-maximal effect)
Outline: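 Here viability was scored by luminescence after CellTiter-Glo addition to wells already read for beta-lactamase. Prior treatment: compound plus CDCA (50 uM final), 16 h, 37 C, HEK 293T FXR-bla cells.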

[4] = biological target: Vitamin D3 receptor (Homo sapiens) (UniProt P11473); test: qHTS assay to identify small molecule agonists of the vitamin D receptor (VDR) signaling pathway (AID 743222; calls by dose curve; note: potency is the fitted concentration of half-maximal effect)
Outline: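 VDR-bla cells, 2,000/well; 4 h preincubation 37C; cpd (DMSO) 16 h; LiveBLAzer B/G substrate 2 h RT; fluorescence intensity read.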

[5] = qHTS assay to identify small molecule agonists of the vitamin D receptor (VDR) signaling pathway - cell viability counter screen (AID 743224); note: nearly all actives have a fitted effect of over 50% in size; note: potency is the fitted concentration of half-maximal effect
Outline: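 Luminescence from CellTiter-Glo, read after 30 min at room temperature, reports viability of VDR-bla cells treated with compounds for 16 h at 37C in the wells used for the beta-lactamase FRET read.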

[6] = qHTS assay to identify small molecule antagonists of the vitamin D receptor (VDR) signaling pathway - cell viability counter screen (AID 743225); note: nearly all actives have a fitted effect of over 50% in size; note: potency is the fitted concentration of half-maximal effect
Outline: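 Compounds were pinned onto VDR-bla HEK 293T cells together with 1-alpha,25-dihydroxyvitamin D3 at 3 nM final. After 16 h at 37C and 5% CO2 plus the reporter readout, cell viability was measured by CellTiter-Glo luminescence (30 min, room temperature).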

[7] = qHTS assay to identify small molecule agonists of the NFkB signaling pathway - cell viability counter screen (AID 1159515; calls by dose curve; note: nearly all actives have a fitted effect of over 55% in size; note: potency is the fitted concentration of half-maximal effect)
Outline: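 Luminescence from CellTiter-Glo (30 min, room temperature) gives viability, measured in the same wells as the beta-lactamase reporter read. Cells were NFkB-bla ME-180, 2,000 per well, treated 5 hr with compounds.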

[8] = qHTS assay to identify small molecule agonists of the endoplasmic reticulum stress response signaling pathway (AID 1159516; active = well fitted activation curve with a large enough effect in the signal ratio in the repeat runs, not every such curve was filed as active; the % refers to the signal ratio; note: potency is the fitted concentration of half-maximal effect)
Outline: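 Read-out is beta-lactamase cleavage of a FRET substrate (405 nm excitation; 460 and 530 nm emissions) in ESRE-bla HeLa cells after a 5 hr compound exposure at 37 C. Substrate incubation ran 2 hr at room temperature.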

[9] = qHTS assay to identify small molecule antagonists of the retinoid-related orphan receptor gamma (ROR-gamma) signaling pathway - cell viability counter screen (AID 1159520); note: nearly all actives have a fitted effect of over 50% in size; note: potency is the fitted concentration of half-maximal effect
Outline: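 Tet-on ROR gamma CHO cells (1,000/well) were plated 4 hr, given compounds in DMSO for 2 hr at 37 C, then induced with 1 uM final doxycycline for 16 hr. Viability was read as ATP by CellTiter-Glo luminescence after 30 min.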

[10] = biological target: Nuclear receptor ROR-gamma (Homo sapiens) (UniProt P51449); test: qHTS assay to identify small molecule antagonists of the retinoid-related orphan receptor gamma (ROR-gamma) signaling pathway (AID 1159521; note: nearly all actives have a fitted effect of over 50% in size; note: potency is the fitted concentration of half-maximal effect)
Outline: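 Test compounds were applied to Tet-on RORγ CHO cells 2 h ahead of doxycycline hyclate (1 uM final). Luciferase reporter activity was quantified by luminescence after 16 h at 37 C and 5% CO2.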

[11] = qHTS assay to identify small molecule agonists of the AP-1 signaling pathway - cell viability counter screen (AID 1159525; calls by dose curve; note: nearly all actives have a fitted effect of over 55% in size)
Outline: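 ME-180 AP-1-bla, 2500 cells/well, Opti-MEM + 0.5% dialyzed FBS; overnight 37 °C; cpd 15-pt titration, 5 h 37 °C; CellTiter-Glo 30 min RT; luminescence read; normalised to TOAB and DMSO controls.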

[12] = biological target: Retinoic acid receptor RXR-alpha (Homo sapiens) (UniProt P19793); test: qHTS assay to identify small molecule agonists of the RXR signaling pathway (AID 1159527; calls by dose curve; note: nearly all actives have a fitted effect of over 35% in size; note: potency is the fitted concentration of half-maximal effect)
Outline: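 Using 9-cis retinoic acid as the reference agonist, chemicals were tested in HEK 293T cells […] for 16 hr; substrate loading lasted 2 hr at room temperature.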

[13] = biological target: Peroxisome proliferator-activated receptor delta (Homo sapiens) (UniProt Q03181); test: qHTS assay to identify small molecule agonists of the peroxisome proliferator-activated receptor delta (PPARd) signaling pathway (AID 743212; calls by dose curve; note: % is set by controls: 0 for no effect and ±100 for the full control effect)
Outline: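 GeneBLAzer PPARd UAS-bla HEK293H cells (beta-lactamase reporter under UAS control), plated and rested 5 h at 37 C, then exposed to compounds in DMSO at 37 C; LiveBLAzer B/G FRET substrate added, 2 h room temperature, fluorescence read.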

[14] = biological target: Peroxisome proliferator-activated receptor delta (Homo sapiens) (UniProt Q03181); test: qHTS assay to identify small molecule antagonists of the peroxisome proliferator-activated receptor delta (PPARd) signaling pathway (AID 743215; active = well fitted inhibition curve with a large enough effect in the signal ratio in the repeat runs, not every such curve was filed as active; the % refers to the signal ratio;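 note: cells stimulated with agonist L165041 at 300 nM final during compound exposure; series mostly up to about 62 µM; % is set by controls: 0 for no effect and ±100 for the full control effect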)
Outline: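 Read-out is beta-lactamase FRET fluorescence, measured 2 h after substrate addition at room temperature. Beforehand, UAS-bla HEK293H cells carrying the PPARd reporter were exposed to compounds with L165041 at 300 nM final for 17 h at 37 C.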

[15] = qHTS assay to identify small molecule agonists of the farnesoid-X-receptor (FXR) signaling pathway - cell viability counter screen (AID 743218); note: nearly all actives have a fitted effect of over 45% in size; note: potency is the fitted concentration of half-maximal effect
Outline: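 HEK 293T FXR-bla cells; 5 h pre-incubation, 16 h compound exposure at 37 C; LiveBLAzer substrate 2 h RT, then CellTiter-Glo 30 min RT, luminescence.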

[16] = biological target: Vitamin D3 receptor (Homo sapiens) (UniProt P11473); test: qHTS assay to identify small molecule antagonists of the vitamin D receptor (VDR) signaling pathway (AID 743223; active = well fitted inhibition curve with a large enough effect in the signal ratio in the repeat runs, not every such curve was filed as active; the % refers to the signal ratio; note: % is set by controls: 0 for no effect and ±100 for the full control effect)
Outline: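 Inhibition of agonist-driven VDR signalling is scored in VDR-bla cells: 3 nM final 1alpha,25-dihydroxyvitamin D3 plus compound, 16 h at 37C, then beta-lactamase detection by FRET substrate fluorescence after 2 h.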

[17] = qHTS assay to identify small molecule agonists of the AP-1 signaling pathway (AID 1159526; calls by dose curve; note: % is set by controls: 0 for no effect and ±100 for the full control effect)
[18] = biological target: Bile acid receptor (Homo sapiens) (UniProt Q96RI1); test: qHTS assay to identify small molecule agonists of the farnesoid-X-receptor (FXR) signaling pathway (AID 743220; active = well fitted activation curve with a large enough effect in the signal ratio in the repeat runs, not every such curve was filed as active; the % refers to the signal ratio; note: potency is the fitted concentration of half-maximal effect)
Outline: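 Beta-lactamase reporter under UAS control in GeneBLAzer FXR HEK 293T cells (5000/well) measured with LiveBLAzer FRET substrate after 2 h at room temperature. Compound exposure lasted 16 h at 37C.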

[19] = biological target: Bile acid receptor (Homo sapiens) (UniProt Q96RI1); test: qHTS assay to identify small molecule antagonists of the farnesoid-X-receptor (FXR) signaling pathway (AID 743217; active = well fitted inhibition curve with a large enough effect in the signal ratio in the repeat runs, not every such curve was filed as active; the % refers to the signal ratio; note: % is set by controls: 0 for no effect and ±100 for the full control effect)
Outline: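 HEK 293T FXR-UAS-bla, 5000 cells/well; compound + CDCA 50 uM final; 16 h, 37 °C; B/G FRET substrate 2 h RT; fluorescence.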

Sequence of Retinoic acid receptor RXR-alpha (Homo sapiens) (P19793 whole entry, looked up): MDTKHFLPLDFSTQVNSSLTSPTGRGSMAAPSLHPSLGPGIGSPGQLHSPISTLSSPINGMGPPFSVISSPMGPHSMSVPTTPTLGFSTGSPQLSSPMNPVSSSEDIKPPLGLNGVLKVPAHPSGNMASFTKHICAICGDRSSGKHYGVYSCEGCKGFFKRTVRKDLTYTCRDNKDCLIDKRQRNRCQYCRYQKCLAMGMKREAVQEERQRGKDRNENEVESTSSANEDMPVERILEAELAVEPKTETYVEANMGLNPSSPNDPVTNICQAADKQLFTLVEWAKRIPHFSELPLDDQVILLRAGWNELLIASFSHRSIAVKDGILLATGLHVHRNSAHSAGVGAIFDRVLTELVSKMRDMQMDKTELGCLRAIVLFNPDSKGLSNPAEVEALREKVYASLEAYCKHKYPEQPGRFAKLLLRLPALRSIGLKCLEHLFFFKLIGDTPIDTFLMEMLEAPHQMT
Sequence of Peroxisome proliferator-activated receptor delta (Homo sapiens) (Q03181 whole entry, looked up): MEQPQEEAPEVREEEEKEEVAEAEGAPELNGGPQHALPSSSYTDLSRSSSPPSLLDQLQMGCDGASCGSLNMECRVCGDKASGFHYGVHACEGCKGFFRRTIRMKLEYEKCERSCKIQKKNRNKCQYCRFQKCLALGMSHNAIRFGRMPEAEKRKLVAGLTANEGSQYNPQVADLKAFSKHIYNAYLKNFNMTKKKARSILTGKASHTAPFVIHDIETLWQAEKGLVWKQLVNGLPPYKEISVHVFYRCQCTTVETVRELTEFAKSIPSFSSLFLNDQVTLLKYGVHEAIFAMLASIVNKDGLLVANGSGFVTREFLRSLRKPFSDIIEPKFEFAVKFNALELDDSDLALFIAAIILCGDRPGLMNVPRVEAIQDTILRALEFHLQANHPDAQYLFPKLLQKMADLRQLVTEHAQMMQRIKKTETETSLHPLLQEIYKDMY
Sequence of Bile acid receptor (Homo sapiens) (Q96RI1 whole entry, looked up): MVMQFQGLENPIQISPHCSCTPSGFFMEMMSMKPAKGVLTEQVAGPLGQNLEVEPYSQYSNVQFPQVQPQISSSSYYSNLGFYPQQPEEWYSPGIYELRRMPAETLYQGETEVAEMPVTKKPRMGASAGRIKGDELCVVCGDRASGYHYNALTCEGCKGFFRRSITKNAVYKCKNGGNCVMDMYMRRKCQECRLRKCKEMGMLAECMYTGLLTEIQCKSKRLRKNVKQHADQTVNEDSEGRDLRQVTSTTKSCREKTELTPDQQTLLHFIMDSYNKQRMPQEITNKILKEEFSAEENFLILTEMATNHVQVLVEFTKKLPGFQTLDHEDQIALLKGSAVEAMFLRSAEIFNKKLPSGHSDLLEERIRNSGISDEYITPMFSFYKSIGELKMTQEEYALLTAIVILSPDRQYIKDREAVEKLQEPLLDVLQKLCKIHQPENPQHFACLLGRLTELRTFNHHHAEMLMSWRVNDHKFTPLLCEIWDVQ
Sequence of Vitamin D3 receptor (Homo sapiens) (P11473 whole entry, looked up): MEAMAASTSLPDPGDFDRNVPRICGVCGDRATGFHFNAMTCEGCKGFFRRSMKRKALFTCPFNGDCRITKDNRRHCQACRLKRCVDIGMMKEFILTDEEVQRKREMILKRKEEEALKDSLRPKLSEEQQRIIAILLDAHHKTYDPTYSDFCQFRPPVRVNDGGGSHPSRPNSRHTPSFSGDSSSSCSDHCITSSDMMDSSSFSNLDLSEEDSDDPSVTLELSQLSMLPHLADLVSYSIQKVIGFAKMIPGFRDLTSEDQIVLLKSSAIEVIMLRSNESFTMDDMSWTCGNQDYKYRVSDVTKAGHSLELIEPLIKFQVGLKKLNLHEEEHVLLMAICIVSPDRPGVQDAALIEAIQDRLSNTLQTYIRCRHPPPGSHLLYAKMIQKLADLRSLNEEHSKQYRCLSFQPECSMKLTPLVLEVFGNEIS

O=S(=O)(O)c1ccc(Nc2nc(Nc3ccc(/C=C/c4ccc(Nc5nc(Nc6ccc(S(=O)(=O)O)cc6)nc(N(CCO)CCO)n5)cc4S(=O)(=O)O)c(S(=O)(=O)O)c3)nc(N(CCO)CCO)n2)cc1
inactive: Potency [1] | Potency [2] | Potency [3] | Potency [5] | Potency [6] | Potency [7] | Potency [9] | Potency [10] | Potency [11]
active: Potency [4] 13.2 µM | Potency [8] 37.1 µM | Potency [12] 26.3 µM

Clc1nnc(Cl)c2ccccc12
inactive: Potency [1] | Potency [13] | Potency [14] | Potency [15] | Potency [3] | Potency [4] | Potency [16] | Potency [5] | Potency [7] | Potency [8] | Potency [9] | Potency [10] | Potency [11] | Potency [17]

Cc1c2ccccc2c(C)c2c1ccc1ccccc12
active: Potency [2] 21.9 µM | Potency [15] 21.9 µM | Potency [18] 48.5 µM | Potency [3] 43.6 µM | Potency [5] 43.2 µM and 27.5 µM | Potency [6] 43.2 µM and 19.5 µM | Potency [7] 12.2 µM | Potency [8] 43.2 µM | Potency [9] 60.5 µM and 27.3 µM | Potency [10] 24.1 µM and 21.7 µM
inactive: Potency [11]

CCc1oc2ccccc2c1C(=O)c1cc(I)c(O)c(I)c1
inactive: Potency [3] | Potency [7] | Potency [8] | Potency [9] | Potency [11]
active: Potency [10] 11.9 µM

C[C@H]1NCc2cc(-c3ccc4c(=O)c(C(=O)O)cn(C5CC5)c4c3OC(F)F)ccc21
inactive: Potency [1] | Potency [14] | Potency [15] | Potency [3] | Potency [4] | Potency [16] | Potency [5] | Potency [6] | Potency [7] | Potency [8] | activity, negative = cytotoxicity [9] -17.1% [at 19 µM] | viability change, negative = cytotoxic [11] 1.98% [at 15.8 µM] | activation [17] -2.94% [at 15.8 µM] | activation [12] -4.06% [at 15.8 µM]

CC(CCc1ccccc1)NCC(O)c1ccc(O)c(C(N)=O)c1 (stereo not given)
inactive: Potency [1] | Potency [13] | Potency [14] | Potency [15] | Potency [3] | Potency [7] | Potency [8] | Potency [9] | Potency [10] | Potency [11] | Potency [12]

CC(=O)CC(=O)Nc1ccc(S(=O)(=O)O)cc1
inactive: Potency [1] | Potency [13] | Potency [2] | Potency [14] | Potency [15] | Potency [3] | Potency [4] | Potency [16] | Potency [5] | Potency [6] | Potency [7] | Potency [8] | Potency [9] | Potency [11] | Potency [17] | Potency [12]

Cc1c(F)c(N2CCNC(C)C2)cc2c1c(=O)c(C(=O)O)cn2C1CC1 (stereo not given)
inactive: Potency [1] | Potency [13] | Potency [2] | Potency [14] | Potency [15] | Potency [3] | Potency [4] | Potency [16] | Potency [6] | Potency [7] | Potency [8] | Potency [9] | Potency [10] | Potency [11] | Potency [17]

CCC(CC)(CC(=O)Nc1cccc(/C=C/c2nc(C3CCC3)cs2)c1)C(=O)O
inactive: Potency [1] | Potency [2] | Potency [14] | Potency [19] | Potency [3] | Potency [5] | Potency [6] | Potency [7] | Potency [8] | Potency [9] | Potency [10] | Potency [11] | Potency [17]

Cc1c(C)c([N+](=O)[O-])c(C(C)(C)C)c([N+](=O)[O-])c1C
inactive: Potency [13] | Potency [2] | Potency [14] | Potency [15] | Potency [3] | Potency [7] | Potency [8] | Potency [9] | Potency [10] | Potency [11] | Potency [17]

OCC(F)(F)F
inactive: Potency [1] | Potency [13] | Potency [14] | Potency [19] | Potency [15] | Potency [18] | Potency [3] | Potency [4] | Potency [16] | Potency [5] | Potency [6] | Potency [7] | Potency [8] | Potency [9] | Potency [10] | Potency [11] | Potency [12]
